Screening data deposited in PubChem BioAssay by National Center for Advancing Translational Sciences (NCATS).
DT40 TDP1 no CPT: qHTS for Inhibitors of human tyrosyl-DNA phosphodiesterase 1 (TDP1): qHTS in cells in absence of CPT; DT40 Tdp1-/- hTDP1 cells, no CPT, ATP luminescence, 48 h; Potency, µM (titrated, usually from 46.2 µM), most hits filed as inhibitors; 420,000 tested, 15% active; AID 686978, 2013; also: nearly all actives have a fitted effect of over 55% in size
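No-CPT arm: Tdp1-/-;hTDP1 DT40 cells (400/well) plus compounds, incubated ≥48 hr at 37 °C. Readout CellTiter-Glo luminescence.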
VP16 counter: VP16 counterscreen qHTS for inhibitors of ROR gamma transcriptional activity | Drosophila S2 Gal4-VP16 UAS-luciferase, luminescence, 20 h | Potency, µM (highest dose often 53.6 µM), hits mostly inhibitors | 310,000 tested, 3.5% active | AID 2546, 2010;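 also: Gal4-VP16 expression switched on by copper sulfate through the metallothionein promoter; nearly all actives have a fitted effect of over 50% in size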
IL1B secr inh: qHTS for Inhibitors of Inflammasome Signaling: IL-1-beta AlphaLISA Primary Screen. 360,000 tested, 4.7% active. activity change, % at 57.5 µM. THP-1 LPS/ATP IL-1B secretion, AlphaLISA, 16 h; active compounds read low; in the data active = activity change below about -50%; inconclusive = mostly about -30% to -49%
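THP-1 cells pretreated 1 hr with compounds (up to 57.5 uM final), then stimulated with LPS (250 ng/mL final) plus ATP (1.25 mM final); secreted IL-1B measured by AlphaLISA after 16 hr, decreased signal indicating inhibition.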
TDP1 cell CPT: qHTS for Inhibitors of human tyrosyl-DNA phosphodiesterase 1 (TDP1): qHTS in cells in presence of CPT | AID 686979, 2013 | Potency, µM (series often up to 46.2 µM), most hits filed as inhibitors | chicken DT40 Tdp1-/-;hTDP1 cells + 20 nM CPT, ATP luminescence, 48 h | 420,000 tested, 12% active; also: nearly all actives have a fitted effect of over 55% in size
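Cell growth measured by CellTiter-Glo luminescence after a minimum 48 h, 37 C compound exposure with 20 nM CPT in Tdp1-knockout DT40 cells stably expressing hTDP1, seeded 400/well; qHTS titration format.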
LDHA inh: qHTS assay for inhibitors of human lactate dehydrogenase; AID 1347041, 2019; purified LDHA, NADH/diaphorase-resazurin fluorescence; active compounds read low; 480,000 tested, 0.15% active; L-lactate dehydrogenase A chain (Homo sapiens), P00338; activity change, % (values are at about 110 or 230 µM); in the data active = activity change below about -30%; inconclusive = mostly about -25% to -30%
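Enzyme activity of human lactate dehydrogenase 5 (2 nM; 0.06 mM NADH, 0.2 mM pyruvate, 5 min, RT) is measured via a resazurin/diaphorase fluorescence readout of residual NADH.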
RORg inh: qHTS for inhibitors of ROR gamma transcriptional activity; Nuclear receptor ROR-gamma (Mus musculus), P51450; Drosophila S2 Gal4-RORgamma UAS-luciferase reporter, 20 h; Potency, µM (doses to about 53.6 µM), actives largely listed as inhibitors; 310,000 tested, 5.4% active; AID 2551, 2010; also: nearly all actives have a fitted effect of over 60% in size
Target sequence (P51450 whole entry, looked up, the tested form may be a part): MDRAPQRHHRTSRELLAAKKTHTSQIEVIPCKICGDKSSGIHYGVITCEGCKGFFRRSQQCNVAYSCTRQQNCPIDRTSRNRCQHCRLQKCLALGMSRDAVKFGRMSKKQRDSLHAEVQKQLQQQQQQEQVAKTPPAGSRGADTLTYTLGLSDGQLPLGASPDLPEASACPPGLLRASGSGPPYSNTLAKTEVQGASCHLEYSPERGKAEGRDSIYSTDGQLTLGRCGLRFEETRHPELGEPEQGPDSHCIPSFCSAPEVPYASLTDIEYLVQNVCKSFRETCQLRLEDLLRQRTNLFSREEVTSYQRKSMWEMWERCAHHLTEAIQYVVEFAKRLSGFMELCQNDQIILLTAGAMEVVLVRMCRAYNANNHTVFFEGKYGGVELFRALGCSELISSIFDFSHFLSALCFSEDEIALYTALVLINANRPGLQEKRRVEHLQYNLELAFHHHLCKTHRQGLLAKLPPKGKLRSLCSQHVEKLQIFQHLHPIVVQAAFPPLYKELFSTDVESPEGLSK
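Drosophila Schneider cells stably carrying a metallothionein-driven Gal4 DBD–ROR gamma fusion and a UAS-Photinus luciferase reporter were exposed to compound for 1 hr, then induced with copper sulfate (700 uM final) for 20 hr at ambient temperature before luminescence reading.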
Each line names hits and unclear results; the compound was inactive in the other large screens. Rows were chosen to be rich in hits. Some 18% of all compounds tested hit in one or more screens of this group. Unless noted, calls follow the shape of the dose curve; as a rule, active = well fitted curve in the direction sought with a large enough effect; inconclusive = small, poorly fitted or top-dose-only effect, or another doubt; inactive = no such curve, though single readings can be large; an effect the other way counts as inactive or inconclusive.

COc1ccc(N2C(=O)CC(NNC(=O)c3ccc(Br)s3)C2=O)cc1 (stereo not drawn)	IL1B secr inh -64
COc1ccc(OCc2ccc(-c3nc(C#N)c(NCCc4ccccc4)o3)o2)cc1	none (no result: DT40 TDP1 no CPT, VP16 counter, IL1B secr inh, TDP1 cell CPT, RORg inh)
O=c1oc2ccc(Br)cc2cc1S(=O)(=O)c1ccccc1F	none (no result: DT40 TDP1 no CPT, VP16 counter, IL1B secr inh, TDP1 cell CPT, RORg inh)
O=c1c2ccccc2oc2ccc(C#CC3(O)CCCCC3)cc12	DT40 TDP1 no CPT inconclusive, TDP1 cell CPT inconclusive (no result: VP16 counter, RORg inh)
CC(C)n1c(SCCCn2c(=O)c3c(ncn3C)n(C)c2=O)nc2ccccc21	none (no result: DT40 TDP1 no CPT, VP16 counter, IL1B secr inh, TDP1 cell CPT, RORg inh)
CCc1nnc(Cn2cnc3scc(-c4ccc(C)cc4)c3c2=O)o1	none (no result: DT40 TDP1 no CPT, VP16 counter, IL1B secr inh, TDP1 cell CPT, RORg inh)
N#Cc1c(NC(=O)CSc2ncn[nH]2)sc2c1CCCCC2	VP16 counter 0.16µM, RORg inh 0.4µM
CC(C)c1nnc(NC(=O)c2cccc3ncccc23)s1	none (no result: DT40 TDP1 no CPT, VP16 counter, IL1B secr inh, TDP1 cell CPT, RORg inh)
O=C(COc1ccccc1Br)c1ccc(O)cc1O	VP16 counter inconclusive, RORg inh 10µM
Cc1ccc(S(=O)(=O)N2CCCCC2)cc1C(=O)NCCc1ccccc1	DT40 TDP1 no CPT inconclusive, VP16 counter inconclusive
C=CC[C@@H](CC(=O)N[C@H](CO)Cc1ccccc1)C(=O)N[C@@H](COC(=O)[C@H](CC=C)CC(=O)OC(C)(C)C)Cc1ccccc1	DT40 TDP1 no CPT 23.1µM, TDP1 cell CPT 20.6µM (no result: VP16 counter, RORg inh)
Cc1cc(C(=O)Nc2ccc(SC3CCCC3)cc2)c(C)o1	none (no result: DT40 TDP1 no CPT, VP16 counter, IL1B secr inh, TDP1 cell CPT, RORg inh)
CCCN1C(=O)/C(=C/c2ccc(N3CCCC3)c(C)c2)NC1=S	DT40 TDP1 no CPT 21µM, TDP1 cell CPT 16µM
COc1ccc(/C=C/C(=O)c2ccccc2)c(OC)c1	none
CCCc1nnc2sc(-c3cc(OC)c(OC)c(OC)c3)nn12	none (no result: DT40 TDP1 no CPT, VP16 counter, IL1B secr inh, TDP1 cell CPT, RORg inh)
COc1cccc(NC(=O)CSc2nc3ccsc3c(=O)[nH]2)c1	none (no result: DT40 TDP1 no CPT, VP16 counter, IL1B secr inh, TDP1 cell CPT, RORg inh)
c1ccc(CSc2nnc(-c3cccs3)n2Cc2ccco2)cc1	DT40 TDP1 no CPT inconclusive, IL1B secr inh -67, TDP1 cell CPT inconclusive
Cc1cc(NC(=O)CSc2nnc(-c3cccc(Cl)c3)o2)no1	DT40 TDP1 no CPT 16.4µM, TDP1 cell CPT inconclusive, RORg inh inconclusive
Cc1ccc(N/C=C/C(=O)c2sc(-c3ccccc3)nc2C)cc1	DT40 TDP1 no CPT 23.1µM, TDP1 cell CPT inconclusive
Cc1cccc(/C=N/Nc2ccc3ccccc3n2)c1	DT40 TDP1 no CPT 29.1µM, VP16 counter 6.31µM, IL1B secr inh -75.3, RORg inh 2.82µM
CC(=O)Nc1cccc(-c2ccnc3c2CC(C(=O)NCC2CCOCC2)O3)c1 (stereo not drawn)	DT40 TDP1 no CPT 2.3µM, TDP1 cell CPT 2.6µM (no result: VP16 counter, RORg inh)
O=C(C1CC1)N1CCC(c2nc(-c3ccc(S(=O)(=O)N4CCCC4)cc3)no2)CC1	DT40 TDP1 no CPT 21µM, TDP1 cell CPT inconclusive
O=C(CSc1nc2ccc(Nc3nc(N4CCCC4)nc(N4CCCC4)n3)cc2s1)NCc1ccco1	DT40 TDP1 no CPT 6.51µM, TDP1 cell CPT 5.8µM
CCCNCC1C(Oc2ccc(Cl)cc2Cl)C(=O)N1c1cccc(C)c1C (stereo not drawn)	DT40 TDP1 no CPT 18µM, IL1B secr inh -53, TDP1 cell CPT inconclusive, RORg inh inconclusive
